We go through nine compounds from PubChem BioAssay (NCI).

The panel holds about 83,000 compounds, 20% with a hit somewhere; the sample as a whole holds those more often.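 Testing used 96-well plates and a 48-hour single-concentration exposure. Example: -40 means 40% of the starting cells died.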 A number with no mark means an inactive call. Activity calls are given as the source filed them. The calls were made as follows: active = growth percent below 10; inactive = the rest.

What all share (test): NCI-60 one-dose screen, 48 h (100 = growth as untreated, 0 = no growth, -100 = all killed)
Experiment [1] has as its system SK-MEL-2 melanoma. The settings on record: 10 µM.
Experiment [2] has as its system EKVX NSCLC. The settings on record: 10 µM.
Experiment [3] deals with SN12C renal. The settings on record: 10 µM.
Experiment [4] deals with UO-31 renal. The settings on record: 10 µM.
For experiment [5], the system named is TK-10 renal. The settings on record: 10 µM unless noted.
For experiment [6], the system named is ACHN renal. The conditions noted are these: 10 µM.
Experiment [7] concerns CAKI-1 renal. The settings on record: 10 µM.
The subject of experiment [8] is CCRF-CEM leukemia. The settings on record: 10 µM.
Experiment [9] has as its system MOLT-4 leukemia. The settings on record: 10 µM.
Experiment [10] has as its system SR leukemia. The settings on record: 10 µM.
In experiment [11] the test system is RPMI-8226 leukemia. The conditions noted are these: 10 µM.
Experiment [12] relates to OVCAR-8 ovarian. The conditions noted are these: 10 µM.
For experiment [13], the system named is OVCAR-5 ovarian. The settings on record: 10 µM.
In experiment [14] the test system is IGROV1 ovarian. The conditions noted are these: 10 µM.
For experiment [15], the system named is OVCAR-3 ovarian. The conditions noted are these: 10 µM.
For experiment [16], the system named is HS 578T breast. The conditions noted are these: 10 µM.
Experiment [17] concerns NCI/ADR-RES ovarian. The settings on record: 10 µM.
In experiment [18] the test system is A498 renal. The conditions noted are these: 10 µM.
The subject of experiment [19] is OVCAR-4 ovarian. The settings on record: 10 µM.
For experiment [20], the system named is SK-OV-3 ovarian. The conditions noted are these: 10 µM.

On to `COc1cc(C(=O)NC(=S)Nc2ccc3ccccc3c2)cc(OC)c1OC`, for which the growth in experiment [1] was 83.6%; in experiment [2] it was 102%; in [3] it was 104%; in experiment [4], 66.7%; in [5] it was 117%; in experiment [6], 93.7%. The growth is 75.1% in [7]; 98.6% in experiment [8]; 89.4% in experiment [9]; 87.4% in [10]; 88.9% in experiment [11]; 104% in [12]. Moreover, the growth in experiment [13] is 99.9%; in [14], 95.5%; in experiment [15], 107%; in [16], 94.5%; in experiment [17], 51.5%.
As to `O=C1c2ccccc2C(=O)c2c1ccc(C(=O)O)c2[N+](=O)[O-]`, the growth in experiment [1] was 119%; in experiment [2] it was 109%; in experiment [3], 101%; in [4], 85.1%; in experiment [5], 109%; in [6], 98.8%. The growth in experiment [7] was 98.8%; in experiment [18] it was 84%; in experiment [9], 93.5%; in experiment [10], 76.1%; in experiment [12], 100%; in experiment [13] it was 102%. The growth in experiment [19] was 96%; in [20], 108%; in [14] it was 105%; in [15], 115%; in experiment [16] it was 82.5%; in [17] it was 103%.
Turning to `NC(=O)NC(=O)c1ccc(Cl)cc1`, the growth in experiment [1] was 92.2%; in experiment [2], 101%; in [3], 104%; in experiment [4] it was 77%; in experiment [5], 100%; in experiment [6] it was 105%. In addition, the growth in experiment [7] was 94.1%; in experiment [18], 102%; in experiment [9], 102%; in [10], 88.9%; in experiment [12], 106%; in experiment [13], 113%. The growth was 103% in experiment [20]; 92.6% in experiment [14]; 125% in experiment [15]; 97.9% in experiment [16]; 107% in [17].
Consider `NNc1ccccc1C(=O)O`, for which the growth in experiment [1] is 102%; in experiment [2] it was 116%; in experiment [3], 116%; in experiment [4], 87.9%; in experiment [5] it was 110%; in experiment [6], 98.9%. The growth in [7] is 110%; in experiment [18], 98.1%; in [9] it was 107%; in [10], 112%; in [12], 110%; in [13] it was 88.9%. In addition, the growth in experiment [19] was 111%; in experiment [20], 115%; in experiment [14], 118%; in [15] it was 119%; in experiment [16], 108%; in experiment [17], 107%.
As to `COS(=O)(=O)c1ccc(Br)cc1`, the growth in experiment [1] was 95%; in experiment [2], 106%; in experiment [3] it was 93.9%; in experiment [4] it was 86.2%; in [5] it was 97.5%; in experiment [6] it was 103%. Besides, the growth in experiment [7] was 115%; in experiment [8], 127%; in experiment [9], 129%; in experiment [10] it was 135%; in experiment [11], 111%; in experiment [12], 98.6%. Besides, the growth in experiment [13] is 93.4%; in experiment [19], 107%; in experiment [20] it was 104%; in experiment [14], 118%; in experiment [15], 101%; in experiment [16], 114%. Besides, in experiment [17], the growth was 93.7%.
With `CCOC(=O)C(CCC(C)C)C(=O)OCC`, the growth in [1] was 97.5%; in experiment [2] it was 99.3%; in experiment [3] it was 109%; in [4] it was 84.7%; in [5], 86.8%; in experiment [6] it was 101%. Besides, the growth is 100% in experiment [7]; 99.9% in experiment [8]; 83.8% in experiment [9]; 79.7% in [10]; 98.8% in experiment [11]; 95.6% in [12]. For the same compound, the growth in experiment [13] is 107%; in experiment [19], 107%; in [20] it was 106%; in [14] it was 102%; in experiment [15], 109%; in experiment [16] it was 115%. The growth in experiment [17] was 108%.
Regarding `COc1nc(N)nc2c1ncn2C1OC(CO)CC1O` (stereo not given), the growth is 106% in experiment [1]; 102% in experiment [2]; 103% in experiment [3]; 82.4% in [4]; 105% in experiment [5]; 97.4% in experiment [6]. In addition, the growth in experiment [7] is 104%; in experiment [8], 58.8%; in experiment [9], 97.7%; in experiment [10], 115%; in [11] it was 92%; in [12] it was 101%. The growth in [13] was 100%; in experiment [19] it was 120%; in [20], 98.5%; in experiment [14], 112%; in experiment [15], 118%; in [16], 117%. The growth in experiment [17] was 107%.
As to `CCOC(=O)c1cc2cccc(OC)c2oc1=O`, the growth in experiment [1] was 74.9%; in experiment [2], 107%; in experiment [3] it was 107%; in experiment [4], 105%; in [5], 110%; in experiment [6], 117%. Further, the growth in experiment [7] was 132%; in [8], 91.7%; in [9], 89.9%; in experiment [10], 104%; in experiment [11], 95.4%; in [12], 116%. Further, the growth in experiment [13] is 114%; in experiment [19], 109%; in experiment [20] it was 117%; in experiment [14], 108%; in [15] it was 138%; in [16] it was 121%. Moreover, in [17], the growth was 111%.
For `Cn1cnc2nc(Cl)nc(Cl)c21`, the growth is -23.4% (active) in [1]; 104% in experiment [2]; 22.4% in experiment [3]; 45.2% in [4]; 4.15% (active) in [5]; 29.4% in experiment [6]. Further, the growth in [7] was -61.6% (active); in [18], 62.6%; in experiment [9], 35.8%; in experiment [10], 27.9%; in [11] it was 23.4%; in experiment [12], 24.3%. In addition, the growth in experiment [13] was 59.8%; in experiment [19], 42.4%; in experiment [20], 61.2%; in [14] it was 30.3%; in experiment [15], -27.8% (active); in [16], 72.4%. Besides, the growth in experiment [17] was 27.1%.
